KDM4E inh – qHTS Assay for Inhibitors of Human Jumonji Domain Containing 2E (JMJD2E); JMJD2E catalytic domain, FDH-coupled NADH fluorescence (FDH is formaldehyde dehydrogenase); Potency, µM (titrated, usually from 57.1 µM), most hits filed as inhibitors; Lysine-specific demethylase 4E (Homo sapiens), B2RXH2; 230,000 compounds, 1.6% hits; AID 2147, 2009; active means well fitted inhibition curve with a large enough effect, not every such curve was filed as active; inconclusive means small, poorly fitted or top-dose-only effect, or another doubt; inactive means no such curve, though single readings can be large or run the other way; further: nearly all actives have a fitted effect of over 50% in size
Target sequence (B2RXH2 1-337 limits assumed): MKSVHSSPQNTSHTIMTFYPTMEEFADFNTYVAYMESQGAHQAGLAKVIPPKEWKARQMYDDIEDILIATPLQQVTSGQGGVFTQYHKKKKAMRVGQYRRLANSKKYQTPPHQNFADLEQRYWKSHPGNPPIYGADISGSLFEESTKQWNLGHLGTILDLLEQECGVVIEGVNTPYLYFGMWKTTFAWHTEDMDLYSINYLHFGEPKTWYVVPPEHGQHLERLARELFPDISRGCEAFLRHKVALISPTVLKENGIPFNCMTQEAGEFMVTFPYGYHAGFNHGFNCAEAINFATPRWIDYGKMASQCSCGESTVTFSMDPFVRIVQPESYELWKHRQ
Tau ThT inhib – qHTS for Inhibitors of Tau Fibril Formation, Thioflavin T Binding; Microtubule-associated protein tau (Homo sapiens), P10636; recombinant tau K18 P301L, heparin-induced fibrillization, ThT fluorescence; Potency, µM (top dose mostly 57.4 µM), usual class: inhibitors; 270,000 compounds, 2.1% hits; further: nearly all actives have a fitted effect of over 55% in size
Target sequence (P10636 561-689 P618L limits assumed): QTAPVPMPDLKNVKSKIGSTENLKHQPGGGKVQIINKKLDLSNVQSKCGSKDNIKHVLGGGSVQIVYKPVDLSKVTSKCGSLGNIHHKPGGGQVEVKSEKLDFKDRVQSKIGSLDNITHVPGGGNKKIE
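ThT emission at 510 nm, taken 1 hr after adding 30 uM dye, quantifies aggregates formed when 20 uM heparin acts on human tau K18 P301L for 6 hr at 37 C.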
ALDH1A1 block – qHTS Assay for Inhibitors of Aldehyde Dehydrogenase 1 (ALDH1A1); AID 1030, 2008; 220,000 compounds, 7.3% hits; Aldehyde dehydrogenase 1A1 (Homo sapiens), P00352; Purified ALDH1A1, NADH fluorescence, propionaldehyde substrate; Potency, µM (titrated, usually from 75.3 µM), usual class: inhibitors; active means well fitted inhibition curve with a large enough effect, not every such curve was filed as active; inconclusive means small, poorly fitted or top-dose-only effect, or another doubt; inactive means no such curve, though single readings can be large or run the other way
HPGD block – qHTS Assay for Inhibitors of HPGD (15-Hydroxyprostaglandin Dehydrogenase) | purified HPGD, NADH fluorescence kinetic, PGE2 substrate | 15-hydroxyprostaglandin dehydrogenase [NAD(+)] (Homo sapiens), P15428 | AID 894, 2007 | Potency, µM, usual class: inhibitors | 150,000 compounds, 4.3% hits; active means well fitted inhibition curve with a large enough effect, not every such curve was filed as active; inconclusive means small, poorly fitted or top-dose-only effect, or another doubt; inactive means no such curve, though single readings can be large or run the other way
Target sequence (P15428 whole entry, looked up): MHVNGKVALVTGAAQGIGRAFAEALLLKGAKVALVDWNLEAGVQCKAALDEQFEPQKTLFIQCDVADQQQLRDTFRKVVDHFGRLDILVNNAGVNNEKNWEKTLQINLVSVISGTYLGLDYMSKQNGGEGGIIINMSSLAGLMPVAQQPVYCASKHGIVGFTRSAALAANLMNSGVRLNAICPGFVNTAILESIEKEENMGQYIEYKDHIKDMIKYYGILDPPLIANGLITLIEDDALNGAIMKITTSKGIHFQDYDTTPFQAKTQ
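20 nM HPGD preincubated 15 min at room temperature with compound in 50 mM Tris-HCl pH 8, 0.01% Tween 20. Started with 1 mM NAD+ and 30 uM prostaglandin E2; NADH fluorescence (360/450 nm) read 5 times over 30-s intervals, last minus first.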
Tau fluor cs – Counterscreen qHTS for Inhibitors of Tau Fibril Formation, Fluorescence Polarization. tau K18 P301L (four-repeat tau fragment) Alexa594 fluorescence, heparin fibrillization. Potency, µM (highest dose often 57.7 µM). 280,000 compounds, 0.93% hits; further: nearly all actives have a fitted effect of over 55% in size
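Human K18 P301L tau (15 uM unlabeled plus 0.24 uM Alexa 594-labeled, final) in 100 mM sodium acetate pH 7 was mixed with compound and 20 uM heparin and incubated 6 hr at 37 C.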
Tau FP inhib – qHTS for Inhibitors of Tau Fibril Formation, Fluorescence Polarization; Microtubule-associated protein tau (Homo sapiens), P10636; 280,000 compounds, 0.39% hits; K18 P301L tau heparin fibrillization, Alexa594 FP, 6 h; Potency, µM (highest dose often 57.7 µM), usual class: inhibitors; further: nearly all actives have a fitted effect of over 55% in size
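K18 P301L tau (15 uM unlabeled/0.24 uM Alexa 594-labeled, final) + compound + heparin 20 uM final; 100 mM NaOAc pH 7; 6 hr 37 C; ThT 30 uM final added, 1 hr RT; FP ex 555/em 632 nm.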
Hits are given with their value; i = inactive; ? = inconclusive; nt = no result given; [ ] = dose if it differs, or a comment. The list is not random: actives were taken first. Their share in the collection is about 9.9%. Unless noted, the call rests on the fitted dose curve; in most records, active means well fitted curve in the direction sought with a large enough effect; inconclusive means small, poorly fitted or top-dose-only effect, or another doubt; inactive means no such curve, though single readings can be large; an effect the other way counts as inactive or inconclusive.

SMILES	KDM4E inh	Tau ThT inhib	ALDH1A1 block	HPGD block	Tau fluor cs	Tau FP inhib
CCC(=O)Nc1ccc(Cl)c(-c2nc3ccccc3[nH]2)c1	nt	i	nt	nt	i	i
CC(C)(C)C1CCc2onc(C(=O)NC3CCCC3)c2C1 (stereo unspecified)	i	i	i	i	i	i
COc1ccc(C(=O)NC(=S)Nc2cccnc2)cc1[N+](=O)[O-]	i	i	22.4µM	nt	i	i
CCc1nc2sc3c(c2c(=O)n1NC(=O)CCl)CCCC3	i	i	13µM	i	i	i
COc1cc(NC(=S)NCCCN2CCOCC2)cc(OC)c1	i	i	i	i	i	i
COc1ccccc1Nc1nc(-c2sc(NC(=O)CC(C)C)nc2C)cs1	?	?	?	?	?	i
CC(=O)[C@@]1(O)CC[C@H]2[C@H]3C[C@@H](C)C4=CC(=O)C=C[C@]4(C)[C@@]3(F)[C@@H](O)C[C@]21C	i	nt	i	i	nt	nt
CCCCn1c(NCc2cc(Cl)ccc2O)nc2ccccc21	nt	i	nt	nt	?	i
CC(Nc1ccc(-c2nc(-c3ccccn3)no2)cc1[N+](=O)[O-])c1ccccc1 (stereo unspecified)	nt	i	nt	nt	i	i
CS(=O)(=O)Nc1cccc(-c2nc(N3CCNCC3)c3ccccc3n2)c1	i	i	i	i	i	i
COc1cccc(C(C(=O)NCC2CCCO2)N(CC2CCCO2)C(=O)CN2C(=O)c3ccccc3S2(=O)=O)c1 (stereo unspecified)	?	i	14µM	nt	i	i
COc1ccc(CNC(=O)CN(C)S(=O)(=O)c2ccc3[nH]c4c(c3c2)CCCC4)cc1	nt	i	nt	nt	?	?
CS(=O)(=O)c1ncc(Cl)c(C(=O)Nc2ccc(N3CCOCC3)cc2)n1	i	3.2µM	10µM	i	?	?
S=c1[nH]nc(COc2ccccc2)n1/N=C/c1ccccn1	i	i	?	?	i	i
COC(=O)c1ccccc1NC(=O)CSc1nnnn1-c1ccc(C)cc1C	i	i	?	i	i	i
COC(=O)CCC(=O)Nc1ccc(N=Nc2ccccc2)cc1	i	11.2µM	?	nt	?	i
O=Cc1sc(N2CCOCC2)nc1-c1ccccc1	i	i	8.91µM	nt	i	i
O=C(Cn1cnc2c(nnn2Cc2ccccc2)c1=O)NCc1ccco1	i	i	i	14.1µM	i	i
CN(C(=O)CSc1ccccc1C(=O)O)C1CCCCC1	i	i	3.2µM	i	i	i
O=[N+]([O-])c1ccccc1/C=N/Nc1nccnc1Cl	i	i	?	i	i	i
COc1ccc(NC(=O)/C(C#N)=C/c2ccc(OCc3cc(=O)n4nc(C)sc4n3)cc2)cc1	nt	?	nt	nt	i	i
CCc1cccc(C)c1NC(=O)COC(=O)c1c2c(nc3ccccc13)/C(=C\c1cccs1)CCC2	?	?	i	?	i	i
CC(C)c1ccc(/C=N/NC(=O)C(=O)NCCCN2CCOCC2)cc1	i	i	14.1µM	i	i	i
O=C1CN(C(=O)CSc2nc(-c3ccc(Cl)cc3)cs2)c2ccccc2N1	i	i	i	12.6µM	?	i
CCN(CC)c1ccc(C(=O)N2CCc3c([nH]c4ccccc34)C2c2ccc(F)cc2)cc1 (stereo unspecified)	nt	i	nt	nt	i	i
SMILES	KDM4E inh	Tau ThT inhib	ALDH1A1 block	HPGD block	Tau fluor cs	Tau FP inhib
CCN(CC)CCCNC(=O)Cn1nc(C)n2c(cc3sccc32)c1=O	nt	i	nt	nt	i	i
CN1CCc2c(sc3ncn4nc(-c5ccccc5O)nc4c23)C1	22µM	28µM	?	i	i	?
CC(=O)Oc1ccccc1N(C(C)=O)S(=O)(=O)c1ccc2ccccc2c1	i	i	i	nt	i	i
CCOC(=O)c1ccccc1NC(=S)N1CCC(C)CC1	?	i	i	i	i	i
COc1ccc(CCNC(=O)C2CCC(CNS(=O)(=O)c3ccccc3)CC2)cc1OC (stereo unspecified)	i	i	0.631µM	nt	i	i
COc1ccc(C(=O)NNc2ccccc2)cc1OC	i	?	22µM	?	i	i
Cc1ccc(NC(=O)c2ccc(NCCCN3CCC(C)CC3)c([N+](=O)[O-])c2)cc1F	i	?	i	nt	i	i
CCCOc1ccc(C2C(=O)N(C3CCC(C)CC3)CC(=O)N2Cc2cccc(OC)c2)cc1OC (stereo unspecified)	nt	i	nt	nt	i	i
O=C(Cn1cnc2c(nnn2-c2ccc(F)cc2)c1=O)N1CCCc2ccccc21	i	i	28µM	i	i	i
O=C(CCS(=O)(=O)c1cccc2nonc12)NCCc1ccccc1	i	i	22.4µM	i	i	i
O=C(CCS(=O)(=O)Cc1ccccc1)NCCc1ccccc1	i	i	i	nt	i	i
Cc1nnc2n(C3CCCCC3)c(=O)c3c4c(sc3n12)CCC4	i	12.6µM	i	nt	14.1µM[quencher]	i
COc1cc(N=c2ssnc2Cl)cc(OC)c1OC	18µM	20µM	2.8µM	2.2µM	i	?
CCCN(CC1CC1)C(=O)CSc1ncnc2sc(C)c(C)c12	i	i	i	28.2µM	i	i
COc1ccccc1CN1CCCC2(CCN(S(C)(=O)=O)CC2)C1	nt	nt	i	i	nt	nt
COc1cccc(/C=N/NC(=O)c2ccoc2C)c1O	14.1µM	?	nt	nt	i	i
O=C(CSc1ccc(-c2ccco2)nn1)c1cccc([N+](=O)[O-])c1	i	?	22µM	i	i	i
O=C(/C=C/c1cn(CC(O)CN2CCCCC2)c2ccccc12)c1ccccc1 (stereo unspecified)	i	?	nt	nt	i	i
COc1cc(/C=C/C(=O)c2ccc(C)c([N+](=O)[O-])c2)cc(OC)c1O	i	6.31µM	i	i	?	i
Cc1cccc(C(=O)CC(=O)c2cc(Cl)ccc2O)c1	?	?	i	16µM	?	i
CCOC(=O)C1(C/C(C)=N/NC(N)=O)CC(C)OC1=O (stereo unspecified)	i	i	i	i	i	i
CCc1nc(N[C@H](C(=O)O)C(C)CC)c2oc3ccccc3c2n1 (stereo partly specified)	i	i	0.5µM	i	i	i
Fc1ccc(Nc2nc(SCc3ccc(Cl)cc3)nc3ccccc23)cc1	nt	?	nt	nt	?	7.9µM
N#CC1=C(N)C(C#N)(C#N)C(c2cccnc2)C2CCCC=C12 (stereo unspecified)	?	?	?	i	i	?
O=C(CSc1nnc2c(n1)[nH]c1ccccc12)Nc1ccc(N2CCOCC2)cc1	i	?	22µM	nt	?	i
SMILES	KDM4E inh	Tau ThT inhib	ALDH1A1 block	HPGD block	Tau fluor cs	Tau FP inhib
C=C1CC[C@H](O)C/C1=C/C=C1\CCC[C@]2(C)C([C@H](C)CC[C@@H](O)C(C)(C)O)CC[C@@H]12 (stereo partly specified)	nt	i	i	nt	i	i
COc1ccc(CC(=O)Nc2ccc(-c3nc4ccccc4s3)cc2Cl)cc1OC	nt	i	nt	nt	?	?
CN(CCC1CCCCO1)C(=O)CCc1nnc(C2CCCCC2)o1 (stereo unspecified)	i	i	i	nt	i	i
CCOc1cc(CN2CCCCC2)ccc1OC	i	i	i	i	i	i
CCN1CCN(c2cc(C)c3cc(NC(=O)/C=C/c4cccc(OC)c4OC)ccc3n2)CC1	nt	3.16µM	nt	nt	17.8µM[quencher]	i
COc1ccc(N=Cc2sc3ccccc3c2Cl)cc1	i	?	i	i	i	i

Assay outcomes: PubChem BioAssay, National Center for Advancing Translational Sciences (NCATS)
